Hits are enriched below; roughly 4% of the tested compounds scored in any of these assays.
HIF-2a block – inhibitors of HIF-2a; 786-0 RCC cells HIF-2a reporter, luciferase luminescence, overnight; inhibition, % at 18.8 µM; hit rate 0.72% among 360,000;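 active = inhibition of the luminescence signal of 40% or more relative to plate controls, in a single-dose primary screen at 18.75 µM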
TWEAK Fn14 block – inhibitors of TWEAK-Fn14 interaction signaling; TWEAK-stimulated Fn14 reporter cells, luciferase luminescence, 8 h; inhibition, % at 10 µM; hit rate 2% among 360,000; in the data active = inhibition above about 50%
TROY signal inh – inhibitors of TROY-dependent NF-kB signaling; inhibition, % at 10 µM; AID 1347056; hit rate 0.98% among 360,000; Q293 LMP1-TROYcd NF-kB luciferase reporter, 4 h;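 active = compounds whose plate-normalised and pattern-corrected inhibition of the luciferase reporter signal at the single screening dose is 50% or more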
KKLEB tox – CF airway cell cytotoxicity counter-screen; hit rate 0.36% among 360,000; KKLEB CF airway cells viability, ATPlite luminescence, overnight; active compounds read low; cells stimulated with P. aeruginosa culture filtrate; activity change (cytotoxicity), % at 5 µM; AID 602141;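 active = corrected activity change at or below -50% at 5 µM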
CF NFkB block – blocks PAF-induced NF-kB reporter in cystic fibrosis cells | AID 588850 | inhibition, % at 5 µM | KKLEB NF-kB-GFP reporter, GFP fluorescence overnight | hit rate 0.86% among 360,000;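 active = at least 50% inhibition at 5 µM, scaled per plate between neutral and stimulator controls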;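 note: PAF is a Pseudomonas aeruginosa culture filtrate used as stimulus; plate controls were PAF-stimulated DMSO wells for no effect and unstimulated DMSO wells for full effect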
Peg3 prom inh – Peg3 promoter activity inhibition | HeLa PEG-Prom luciferase reporter, luminescence, overnight | inhibition, % at 20 µM | hit rate 1.7% among 360,000 | AID 588405;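 active = inhibition of at least 50% at 20 µM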
An asterisk follows results filed as active; . = not tested or not shown.

SMILES	HIF-2a block	TWEAK Fn14 block	TROY signal inh	KKLEB tox	CF NFkB block	Peg3 prom inh
COc1ccc(CCC(=O)Nc2ccc(-c3noc(-c4ccc(OC)c(OC)c4)n3)cc2)cc1	-46	-13	-20	-3	8	-33
O=C(Nc1cccc(-c2cccc(Cl)c2)c1)C1CCN(Cc2ccc(CO)o2)CC1	-14	9	-9	-24	40	54*
CN(C)CC/C=C1/c2ccccc2CS(=O)(=O)c2ccccc21	11	8	6	1	-8	-3
C=CS(=O)(=O)N(Cc1ccccc1)[C@H](CO)CC(C)C	16	14	-10	-1	-14	5
Cc1cc(C2(c3ccc(O)c(C)c3)OC(=O)c3ccccc32)ccc1O	36	11	33	4	13	7
COC(=O)[C@@]12CCCCN1[C@H](c1ccc(-c3cc(C(C)=O)cs3)cc1)[C@H]1C(=O)N(C)C(=O)[C@H]12	17	37	34	-2	26	74*
CCCCC1(Br)C(=O)N(c2ccccc2)N(c2ccccc2)C1=O	-4	-1	1	9	-26	13
Cc1ccccc1N1C(=O)CC(Sc2nnc(-c3ccccc3)o2)C1=O (configuration not stated)	-40	-5	2	3	39	95*
CC(=O)c1ccc(N2CCN(C(=S)NCc3ccco3)CC2)cc1	10	8	13	-3	14	11
COc1ccc(-c2nsc3c(N4CCCC4)ncnc23)cc1	-44	95*	66*	-38	-16	6
O=C(Nc1ccccn1)c1onc2c1CCCC2	37	89*	59*	-7	-7	32
Cn1c(CNC(=O)CNS(=O)(=O)c2ccccc2)cc(=O)n(C)c1=O	7	-14	-20	3	-1	2
COc1ccc(-c2c(-c3cc(OC)cc(OC)c3)n(C)c3ccc(-c4cnc(N)nc4)cc23)cc1	5	-90	-5	-5	9	7
Cc1ccc(C(c2c(NC(=O)c3ccco3)sc(C)c2C)N2CCOCC2)cc1 (configuration not stated)	16	70*	38	-7	0	42
NC(=O)C1CN(S(=O)(=O)c2ccc(Cl)cc2F)c2ccccc2O1 (configuration not stated)	15	3	11	5	8	8
COc1ccc(C=CC(=O)c2ccc3cc(OC)c(OC)cc3c2)cc1OC	3	67*	36	-13	36	92*
CC(=O)c1ccc(OC2(C)CCN(Cc3ccccc3OC(F)F)C2)cc1 (configuration not stated)	5	1	3	-12	-9	-1
O=C(N/N=C/c1coc2ccc(Cl)cc2c1=O)c1ccncc1	22	54*	32	12	45	0
O=C(N/N=C/c1cc2cc3c(cc2nc1Cl)OCCO3)c1ccccc1O	-14	-2	11	9	6	-39
CC(C)c1cc(C(=O)NCc2ccc(F)cc2)c(N)s1	-19	.	.	.	.	.
CCOC(=O)[C@]12CCC=C1N(Cc1cccc3ccccc13)C(=O)[C@H](CC(=O)NCc1ccc(OC)c(OC)c1)C2	-29	61*	34	.	.	.
CCNC(=O)C1CCCN(C(=O)c2ccc(-c3ccccc3)cc2)CC1 (configuration not stated)	5	15	-1	7	-45	-1
O=C(NC1CCCN(Cc2ccc(Cl)cc2)C1)c1ccccc1-c1ncc[nH]1 (configuration not stated)	16	-10	0	5	6	-13
NC(=O)c1ccsc1NC(=O)c1ccc(S(=O)(=O)N2CCCc3ccccc32)cc1	-55	92*	61*	-16	32	20
COc1ccccc1C(=O)NNC(=S)NC(=O)c1sc2ccccc2c1Cl	-34	-16	-34	-56*	48	14
SMILES	HIF-2a block	TWEAK Fn14 block	TROY signal inh	KKLEB tox	CF NFkB block	Peg3 prom inh
O=C(CCCc1ccccc1)c1ccc2c(c1)OCCO2	66*	102*	88*	-57*	-10	87*
C/C=C/c1ccc(OCCCCOc2ccc(OC)cc2)c(OC)c1	9	-14	-1	13	-16	24
Cc1cc(=O)oc2cc(OCc3ccc(S(=O)(=O)N4CCOCC4)cc3)ccc12	-3	-46	-6	10	-9	6
COc1ccc(C(CCN2CCCCC2)c2c(OC)cc(OC)c3c(-c4ccccc4)cc(=O)oc23)cc1 (configuration not stated)	12	-3	-6	-10	19	96*
Nc1cc(N)nc(SCC(=O)Nc2ccccc2N2CCOCC2)n1	13	3	22	15	-30	2
COc1cccc2cc(C(=O)NCc3ccco3)c(=O)oc12	-35	-25	-63	3	-3	-101
CC[C@]12c3[nH]c4cc(-c5ccco5)ccc4c3CCN1C(=O)[C@@H](CC(=O)NC(C)(C)C)C[C@@H]2C(=O)N1CCN(C(=O)C2CC2)CC1	-6	3	-13	9	-13	0
COc1ccc(CCNC(=O)CSc2nc3[nH]ncc3c(=O)n2-c2ccc(Br)cc2)cc1OC	18	9	-7	-13	7	12
COc1ccc(C2=CSC3=NCCN23)cc1F	0	-6	54*	-9	3	-3
CC12CCC(=O)C=C1CCC1C2C(O)CC2(C)C1CCC2(O)C(=O)COC(=O)COCC(=O)O (configuration not stated)	15	-34	13	19	70*	-2
CCCCCCCC(=O)OCC(=O)[C@@]1(O)CC[C@H]2[C@@H]3CCC4=CC(=O)CC[C@]4(C)[C@H]3[C@@H](O)C[C@@]21C	26	-3	14	41	61*	-6
COc1ccc([C@@H]2[C@@H]3C(=O)N(C(C)(C)C)C(=O)[C@@H]3[C@]3(C)C(=O)N(c4ccccc4)C(=O)N23)cc1	-4	13	-6	0	0	15
Cc1cccc(CN2[C@H](COCc3ccccc3)C=CS2(=O)=O)c1	8	-4	11	-6	-12	0
COc1ccc(-c2cc3nc(C)cc(N)n3n2)cc1	-30	60*	10	-25	-12	-37
C[C@H](CO)N1C[C@H](C)[C@@H](CN(C)S(=O)(=O)c2ccc(C#N)cc2)OCc2cnnn2CCCC1=O	14	12	5	-18	-1	7
O=C(O)C(Cc1c[nH]c2ccccc12)NS(=O)(=O)c1ccc(Cl)cc1 (configuration not stated)	18	15	3	13	-8	3
Cc1ccc(Nc2nc(CSc3nnnn3-c3ccccc3)cs2)cc1	-39	58*	38	-5	22	-19
O=C(COc1ccccc1[N+](=O)[O-])Nc1cccnc1	-262	-28	-21	15	-3	-199
CC(C)(C)S(=O)(=O)c1cnc(N2CCOCC2)nc1N	22	7	-18	1	9	5
CCN1CCN(Cc2ccc(NC(=O)Nc3ccccc3)cc2)CC1	-50	60*	53*	-10	2	-110
Cc1ccc2nc(-c3sc4nc(C)cc(C)c4c3N)[nH]c2c1	-104	78*	70*	-24	1	-186

Source: PubChem (Sanford-Burnham Center for Chemical Genomics)
